Assay outcomes deposited in PubChem by several laboratories.
AF4-AF9 inh: MLL-AF4/AF9 protein interaction inhibition. P42568. AlphaScreen, biotin-AF4 peptide binding to FLAG-AF9. inhibition, % at 10 µM. actives 0.47% (n = 350,000). AID 651704;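 active means every replicate reaching a set inhibition limit, whatever the replicate mean, cut at about 25% in these data; inconclusive means mean inhibition reaches that limit but some replicates miss it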;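 further: 0% = plate neutral control median and 100% = total signal loss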
Target sequence (P42568 whole entry, looked up): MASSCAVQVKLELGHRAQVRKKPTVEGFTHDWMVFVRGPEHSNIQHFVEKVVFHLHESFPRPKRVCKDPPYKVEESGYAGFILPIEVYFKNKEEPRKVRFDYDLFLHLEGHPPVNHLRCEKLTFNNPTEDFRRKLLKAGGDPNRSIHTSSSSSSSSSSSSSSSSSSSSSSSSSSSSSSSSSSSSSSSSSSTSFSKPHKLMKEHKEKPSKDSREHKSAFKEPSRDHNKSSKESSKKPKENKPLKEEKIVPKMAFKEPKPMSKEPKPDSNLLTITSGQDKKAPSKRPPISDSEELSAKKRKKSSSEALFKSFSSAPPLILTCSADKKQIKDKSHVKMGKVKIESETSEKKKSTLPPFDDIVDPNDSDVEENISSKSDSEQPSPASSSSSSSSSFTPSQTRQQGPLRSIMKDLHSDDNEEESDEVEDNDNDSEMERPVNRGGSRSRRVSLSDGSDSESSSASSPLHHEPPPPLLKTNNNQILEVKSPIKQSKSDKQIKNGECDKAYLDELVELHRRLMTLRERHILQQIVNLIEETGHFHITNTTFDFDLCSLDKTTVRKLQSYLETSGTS
SMARCA2 act: increases SMARCA2 function in MMTV reporter cells; MG213 cells, MMTV-luciferase reporter, dexamethasone, overnight; activation, % at 9.1 µM; actives 1% (n = 370,000); AID 652017; in the data active means activation above about 7.8%;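 further: 0% = vehicle wells and 100% = reference activator wells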
FGF22 binding: binders of recombinant human FGF22 by thermal shift; Q9HCT0; SYPRO orange fluorescence; percent of sucrose octasulfate shift, DMSO zero; actives 1.5% (n = 340,000); AID 651658; activity (Tm shift, normalised), % at 9.99 µM;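 active means mean Tm shift, scaled 0 neutral to 100 positive control, at about 1.3% or above, every replicate too, limit read from the data; inconclusive means no clear call, values can overlap the other calls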
MITF TRPM1 HTS: MITF TRPM1 promoter activation in melanoma cells. SK-MEL-5 TRPM1-promoter luciferase, 24 h; % of positive control, neutral wells = 0. activation, % at 12.5 µM. actives 0.75% (n = 300,000);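 active means mean activation of at least 80% with every replicate also reaching 80%; inconclusive means mean reaches 80% but some replicate falls short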;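 further: 0% = neutral control wells and 100% = parthenolide positive control wells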
esBAF inh: blocks esBAF chromatin remodeling in mouse ES cells; Bmi1-luciferase knock-in reporter, 24 h; 100% = twice the neutral-well signal; reporter increase, % at 12.5 µM; actives 2% (n = 350,000); in the data active means activation above about 40%; inconclusive means no clear call, values can overlap the other calls;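 further: 0% = median of the plate's neutral control wells and 100% = double that signal; a rise in the Bmi1 reporter signal indicates esBAF inhibition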
Wnt bcat act: activators of Wnt/beta-catenin signaling; AID 743398; activation, % at 9.35 µM; actives 1.2% (n = 300,000); Wnt/beta-catenin reporter cell assay, activator, plate reader; in the data active means activation above about 30%, passing the limit was not always enough; inconclusive means no clear call, values can overlap the other calls;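 further: 0% = neutral control wells and 100% = positive control wells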
* marks the source's active call; other numbers are inactive results; ? = inconclusive; · = no result shown. This is a sample that favours compounds with a hit; in the whole collection about 4.3% have one here.

SMILES	AF4-AF9 inh	SMARCA2 act	FGF22 binding	MITF TRPM1 HTS	esBAF inh	Wnt bcat act
CN1C(=O)c2cc(NC(=O)C3CCCCC3)ccc2OC[C@@H]2O[C@@H](CC(=O)NCCc3ccncc3)CC[C@@H]21	-1	·	0	·	-1	·
COc1cc(OC)c(C(=O)Nc2ccc3ccccc3c2)cc1OC	·	·	·	72	54*	·
C[C@@H]1CN([C@H](C)CO)C(=O)c2cc(NC(=O)NC3CCCCC3)ccc2O[C@@H](C)CCCCO[C@@H]1CN(C)Cc1ccc(C(F)(F)F)cc1	-2	·	1	·	8	·
C[C@H](NC(=O)C[C@H]1CC[C@@H](NC(=O)c2cccnc2)[C@@H](CO)O1)c1ccccc1	-1	·	0	·	1	·
O=C1c2ccccc2C(=O)N1CCC1=CCCCC1	·	3	·	31	54*	·
COc1cc(S(=O)(=O)N2CCOCC2)ccc1NC(=O)COC(=O)/C=C/c1cc(OC)c(OC)c(OC)c1	-2	0	43*	7	·	0
C/C=C/c1cnc2c(c1)C(=O)N([C@H](C)CO)C[C@H](C)[C@@H](CN(C)S(=O)(=O)c1cccs1)O2	1	·	0	·	-2	·
C#CCOCCOCCOCCNc1nc(N2CCN(C(=O)[C@H](CCCCN)n3cc(CN)nn3)CC2)nc(N2CCN(C(=O)[C@H](CCCCN)n3cc(CN)nn3)CC2)n1	57*	-1	0	2	-8	1
COc1ccccc1-c1noc2c1C(=O)N(Cc1cn(-c3ccc(Cl)cc3)nn1)CC2	1	-6	0	·	4	-3
O=C(NCCSc1ccc(Br)cc1)c1ccccc1	-3	0	·	17	·	-2
Cc1ccc(CC(=O)O/N=C(\N)c2cccc([N+](=O)[O-])c2)cc1	-1	1	0	-5	·	4
Fc1ccc(-c2nc3ccc(Cl)cn3c2Cc2ccccc2)cc1	-3	-2	0	·	13	4
C[C@@H]1CN([C@H](C)CO)C(=O)Cc2cc(NS(=O)(=O)c3cccs3)ccc2O[C@@H]1CN(C)C(=O)Nc1ccccc1	-7	·	0	·	2	·
COc1ccccc1Cc1nc(-c2ccncc2)no1	-2	0	43*	20	·	0
CCCCSc1nnc(-c2c[nH]c3ccccc23)n1C	-4	4	0	44	72*	32*
C[C@@H](C(=O)NC1CCN(Cc2ccccc2)CC1)N1C(=O)N2CCc3c([nH]c4ccccc34)[C@@]2(C)C1=O	15	1	0	·	16	-2
O=C(c1c[nH]c2ccccc12)N1CCN(Cc2ccccc2)CC1	1	2	43*	-6	·	1
O=c1[nH]c2ccccc2nc1/C=C/c1ccc(O)cc1	-2	4	0	61	51*	10
CC(=O)Nc1ccc(Nc2cc(C)c3ccccc3n2)cc1	4	-1	·	·	4	0
COc1ccc(C(=O)NCC(=O)N2CCCC(C)C2)cc1OC (stereo not drawn)	-1	-3	43*	7	·	-1
C[C@H](NC(=O)C[C@H]1CC[C@H](NS(=O)(=O)c2cccc(F)c2)[C@@H](CO)O1)c1ccccc1	7	·	0	·	0	·
Cc1ccc(F)c(CNC(=O)C2(C)CCCN2C(=O)C(C)C)c1F (stereo not drawn)	1	-1	0	·	-5	36*
Cc1ccc(SCc2nc(-c3ccccc3)no2)cc1	·	3	·	-5	18	-1
CC(C)(C)c1ccc(-c2nnc(N)o2)cc1	-5	7	0	32	58*	42*
C[C@@H]1CCCCO[C@@H](CN(C)Cc2ccc(C(F)(F)F)cc2)[C@@H](C)CN([C@@H](C)CO)C(=O)c2cc(NS(=O)(=O)c3cn(C)cn3)ccc2O1	0	·	0	·	-3	·
SMILES	AF4-AF9 inh	SMARCA2 act	FGF22 binding	MITF TRPM1 HTS	esBAF inh	Wnt bcat act
C[C@@H]1CN([C@H](C)CO)C(=O)c2cccc(NC(=O)C3CCOCC3)c2O[C@H]1CN(C)Cc1ccc(Oc2ccccc2)cc1	5	·	-1	·	7	·
O=C(COC(=O)c1ccc(O)cc1)c1ccc2c(c1)OCCO2	-1	3	0	79	38	38*
COc1ccc(COc2ccc3ccc(=O)oc3c2)cc1	0	1	0	118*	56*	26
O=C(Nc1ccc2ccccc2c1)c1cccc([N+](=O)[O-])c1	2	7	0	98*	86*	29
CC(=O)N(C)c1ccc(N=NC2C(=O)N(C(N)=S)N=C2C)cc1 (stereo not drawn)	1	2	0	29	2	52*
C[C@H]1CN([C@@H](C)CO)C(=O)Cc2cc(NC(=O)Cn3cnnn3)ccc2O[C@@H]1CN(C)C(=O)Nc1cccc2ccccc12	·	·	0	·	1	·
Cc1ccccc1NC(=S)/C(=C(\[O-])c1cc(C)n(Cc2ccccc2Cl)c1C)[n+]1ccccc1	17	-5	43*	0	·	0
COc1ccc(/C=N/NC(=O)c2cccc([N+](=O)[O-])c2)cc1OC(=O)c1ccccc1	·	-1	·	·	-34	-1
CCNC(=S)NNC(=O)c1csc(C(C)C)c1	·	3	·	24	50*	20
COCCn1c(-c2ccc(Br)cc2)csc1=Nc1cccnc1	13	-5	0	5	·	2
CCOC(=O)COc1ccc2c3c(c(=O)oc2c1C)CCC3	·	-1	·	19	-11	·
O=C(NCC[C@H]1CC[C@H](NS(=O)(=O)c2ccc(Cl)cc2)[C@@H](CO)O1)Nc1ccc(F)cc1	27*	·	0	·	·	·
CCOC(=O)C1CCN(C(=S)NC2CC3C=CC2C3)CC1 (stereo not drawn)	32*	-4	0	·	·	0
O=C(Nc1cccc([N+](=O)[O-])c1)Nc1ccc2c(c1)OCCO2	-8	-2	1	90*	·	10
COCC#Cc1cnc2c(c1)C(=O)N([C@@H](C)CO)C[C@H](C)[C@@H](CN(C)C(=O)c1ccc(F)cc1)O2	-4	·	0	·	-3	·
COc1cccc(C2=CC(c3cccc(OC)c3OC(F)F)n3nnnc3N2)c1 (stereo not drawn)	·	0	·	20	10	0
COc1ccc(C2c3ccc4ccccc4c3Oc3ncn(CCCN(C)C)c(=N)c32)cc1 (stereo not drawn)	33*	5	0	-99	-9	0
CC=Cc1ccc2n(c1=O)C[C@H]1[C@H](CO)[C@@H](C(=O)NCCC)N(Cc3cccc(F)c3)[C@@H]21 (mixture of isomers)	2	·	0	·	8	·
Cc1noc(C)c1S(=O)(=O)Nc1ccc2c(c1)C(=O)N([C@H](C)CO)C[C@H](C)[C@H](CN(C)Cc1ccc(C(=O)O)cc1)OCCCC[C@@H](C)O2	-11	·	1.4*	·	-7	·
C[C@H](CO)N1C[C@H](C)[C@H](CN(C)C(=O)CN(C)C)Oc2ncc(C#Cc3cccnc3)cc2C1=O	-5	·	0	·	7	·
CN(C)/C=N/c1nc(-c2ccc3ccccc3c2)cs1	-53	3	0	125*	60	41*
O=c1nc(N/N=C/c2ccccn2)cn[nH]1	-9	3	44*	-59	·	-13
CCC(C)n1c(=S)[nH]c2ccccc2c1=O (stereo not drawn)	-3	2	43*	-2	·	-3
Cc1c(C2Nc3ccccc3C2C)[nH]c2ccccc12 (stereo not drawn)	13	0	0	·	·	-7
Cc1ccsc1/C=N/Nc1ncc(Cl)cc1Cl	·	6	·	·	55*	4
CC1CCCC(NC(=O)COC(=O)C2=COCCO2)C1C (stereo not drawn)	-9	0	44*	·	0	-5
